Results on 37 compounds are retold here after the supplement of paper PMC4954754.

± gives the uncertainty stated by the source.

The subject of assay [1] is HEK293T-Rex XBP1-RLuc. As to the kind of experiment: XBP1-RLuc splicing reporter activation, triplicate, relative to 500 nM thapsigargin (% of thapsigargin); higher = stronger IRE1/XBP1s reporter activation. As to conditions: 6.8 µM; 18 h; screen: confirmation. As for the experimental part: (§1)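 HEK293T-Rex cells stably expressing the ERSE-firefly luciferase (BiP promoter, ATF6-preferring) or XBP1-splicing Renilla luciferase (IRE1/XBP1s) reporter, 1536-well plates, compound at 6.8 µM for 18 hr at 37 °C; luminescence read […] and expressed as % activation = 100*(compound - median DMSO)/(median 500 nM thapsigargin - median DMSO). Primary screen was single-pass; confirmation screen in triplicate (mean ± SD).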

Assay [2] concerns HEK293T-Rex ERSE-FLuc. Description: ERSE-FLuc reporter activation, triplicate confirmation, relative to 500 nM thapsigargin (% of thapsigargin); higher = stronger ATF6/ERSE reporter activation. Conditions: 6.8 µM; 18 h; screen: confirmation. As for the experimental part:
as §1

On to `Cc1ccc(O)c(NC(=O)c2cc(-c3ccc(O)cc3)on2)c1`, for which, in assay [1], the “XBP1-RLuc splicing reporter activation” value is 22.4 ± 1.8. The ERSE-FLuc reporter activation in assay [2] worked out at 54.1 ± 9.

For `CNC(=O)c1ccccc1Nc1cc(NC(=O)Cc2ccc(F)c(F)c2)ncc1C(F)(F)F`, the “XBP1-RLuc splicing reporter activation” value in assay [1] was found to be 91.3 ± 2.1. The ERSE-FLuc reporter activation in assay [2] stood at 54.6 ± 9.

In the case of `COc1ccccc1-c1nnc(Nc2nc3c(OC)cccc3s2)o1`, the “XBP1-RLuc splicing reporter activation” value in assay [1] came to 10.2 ± 1. The same compound registered an ERSE-FLuc reporter activation in assay [2] of 51 ± 10.

Take `Cc1ccc2nc(NC(=O)c3cccc4ccccc34)sc2c1`: the “XBP1-RLuc splicing reporter activation” value in assay [1] was 4.94 ± 1.5. In assay [2], this compound came in with an ERSE-FLuc reporter activation of 43.1 ± 7.8.

For `O=C1N/C(=C/c2ccc(O)cc2)C(=O)N1Cc1ccc(Br)cc1`, the “XBP1-RLuc splicing reporter activation” value in assay [1] was 33.3 ± 4.9. The compound also had an ERSE-FLuc reporter activation in assay [2] of 37.1 ± 3.6.

With `N#CC1=C(N)Oc2c(ccc3ccccc23)C1c1ccsc1` (centres undefined), the “XBP1-RLuc splicing reporter activation” value in assay [1] is 9.04 ± 1.1. In assay [2], this compound came in with an ERSE-FLuc reporter activation of 25.8 ± 2.7.

As to `O=C(Nc1nc2c(s1)CCCC2)c1cccc2ccccc12`, in assay [1], the “XBP1-RLuc splicing reporter activation” value worked out at 3.36 ± 1.8. The compound further displayed an ERSE-FLuc reporter activation in assay [2] of 33.8 ± 2.4.

Consider `N#C/C(=C\c1ccc(O)c(O)c1)c1nc2ccccc2[nH]1`, for which the “XBP1-RLuc splicing reporter activation” value in assay [1] stood at 12.6 ± 0.2. Besides, the ERSE-FLuc reporter activation in assay [2] was found to be 34.3 ± 1.3.

As for `CCCCCOc1ccc(N/C(N)=N/c2nc(C)cc(C)n2)cc1`, the “XBP1-RLuc splicing reporter activation” value in assay [1] came out at 159 ± 6.3. The ERSE-FLuc reporter activation in assay [2] worked out at 110 ± 12.

Consider `Oc1ccc(-c2cnc3c(Nc4ccc5[nH]ccc5c4)nccn23)cc1`, for which the “XBP1-RLuc splicing reporter activation” value in assay [1] was 39.2 ± 1.5. In assay [2], this compound returned an ERSE-FLuc reporter activation of 35.7 ± 5.6.

In the case of `CN(C)c1ccc(/C=C/C(=O)NC(=O)c2ccccc2OC(=O)c2ccccc2)cc1`, the “XBP1-RLuc splicing reporter activation” value in assay [1] was found to be 0.481 ± 0.46. This compound returned an ERSE-FLuc reporter activation in assay [2] of 26.9 ± 8.8.

With `Nc1ccc2nc(-c3ccccn3)[nH]c2c1`, the “XBP1-RLuc splicing reporter activation” value in assay [1] worked out at 18.7 ± 1.1. For the same compound, the ERSE-FLuc reporter activation in assay [2] is 26.8 ± 9.3.

Regarding `O=C(Nc1ccc2c(c1)OCCO2)C(=O)Nc1ccccc1Cl`, the “XBP1-RLuc splicing reporter activation” value in assay [1] is -0.329 ± 3.7. In addition, the ERSE-FLuc reporter activation in assay [2] was determined as 27 ± 5.6.

Turning to `Oc1cccc(/C=N/Nc2ccc(Cl)nn2)c1O`, in assay [1], the “XBP1-RLuc splicing reporter activation” value is 19 ± 1.9. Moreover, the ERSE-FLuc reporter activation in assay [2] came to 35 ± 6.

As for `O=[N+]([O-])c1ccccc1N/N=C/c1ccc(O)c(O)c1`, the “XBP1-RLuc splicing reporter activation” value in assay [1] came out at 10.3 ± 1.3. Further, in assay [2], the ERSE-FLuc reporter activation stood at 43.3 ± 6.8.

As for `COc1ccc(CCNC(=O)c2cccc(-c3ccc(N4CCOCC4)nc3)c2)cc1`, the “XBP1-RLuc splicing reporter activation” value in assay [1] came out at 1.79 ± 0.38. In addition, the ERSE-FLuc reporter activation in assay [2] worked out at 48.7 ± 4.2.

For the compound `O=[N+]([O-])c1ccc(/C=C/c2ccc(O)cc2)cc1`, the “XBP1-RLuc splicing reporter activation” value in assay [1] stood at 19.2 ± 1.3. Also, the ERSE-FLuc reporter activation in assay [2] amounted to 28.8 ± 3.3.

Consider `Nc1ccc2nc(-c3cc(Cl)c(N)c(Cl)c3)[nH]c2c1`, for which the “XBP1-RLuc splicing reporter activation” value in assay [1] was 13.2 ± 1.2. Also, the ERSE-FLuc reporter activation in assay [2] was determined as 35.6 ± 10.

In the case of `C=CCNC(=O)c1cc(-c2ccc(F)cc2)on1`, the “XBP1-RLuc splicing reporter activation” value in assay [1] was found to be 1.92 ± 2.1. For the same compound, the ERSE-FLuc reporter activation in assay [2] is 25.1 ± 4.7.

Regarding `NN1C(=O)/C(=C/c2ccc(O)c(O)c2)SC1=S`, in assay [1], the “XBP1-RLuc splicing reporter activation” value was determined as 16.7 ± 0.56. The ERSE-FLuc reporter activation in assay [2] was found to be 38.3 ± 1.

As for `O=C(Nc1ccc(O)cc1)c1ccc2ccccc2c1`, in assay [1], the “XBP1-RLuc splicing reporter activation” value came to 6.41 ± 0.68. This compound also yielded an ERSE-FLuc reporter activation in assay [2] of 28.3 ± 11.

As to `COc1ccc(Nc2nccn3c(-c4ccsc4)cnc23)cn1`, the “XBP1-RLuc splicing reporter activation” value in assay [1] worked out at 3.91 ± 0.5. The ERSE-FLuc reporter activation in assay [2] was 38.1 ± 6.9.

For `CCCc1cc(C(=O)Nc2cc(C)ccc2O)no1`, the “XBP1-RLuc splicing reporter activation” value in assay [1] stood at 24.5 ± 4.7. The compound further came in with an ERSE-FLuc reporter activation in assay [2] of 83.4 ± 6.3.

Take `Nc1nc(Nc2ccc(Cl)c(Cl)c2)nc2ccccc12`: the “XBP1-RLuc splicing reporter activation” value in assay [1] came to 11.3 ± 0.79. In addition, the ERSE-FLuc reporter activation in assay [2] was determined as 43.5 ± 3.9.

Consider `O=C(Nc1ccccc1O)c1ccc(C(=O)c2ccccc2)cc1`, for which the “XBP1-RLuc splicing reporter activation” value in assay [1] turned out to be 10.4 ± 0.77. In assay [2], this compound returned an ERSE-FLuc reporter activation of 41.5 ± 9.7.

For `O=C(N/N=C/c1cccc2ccccc12)c1ccc2c(c1)OCO2`, in assay [1], the “XBP1-RLuc splicing reporter activation” value is 5.9 ± 3.2. In assay [2], the ERSE-FLuc reporter activation worked out at 29.9 ± 4.3.

In the case of `Cc1nc(-c2coc3c(O)c(O)ccc3c2=O)cs1`, the “XBP1-RLuc splicing reporter activation” value in assay [1] came out at 7.82 ± 0.28. In assay [2], this compound registered an ERSE-FLuc reporter activation of 25.2 ± 4.1.

Consider `O=C1NC(=Nc2ccc(F)cc2)S/C1=C\c1ccc(O)c(O)c1`, for which the “XBP1-RLuc splicing reporter activation” value in assay [1] came out at 17.4 ± 1.8. Further, the ERSE-FLuc reporter activation in assay [2] came to 32.4 ± 2.3.

As for `Cc1ccc(O)c(NC(=O)c2cc(-c3ccc(F)cc3)on2)c1`, in assay [1], the “XBP1-RLuc splicing reporter activation” value is 15.9 ± 0.37. In addition, the ERSE-FLuc reporter activation in assay [2] is 31.9 ± 8.4.

Turning to `OCCNc1nc(Nc2ccc(Cl)cc2)nc2ccccc12`, the “XBP1-RLuc splicing reporter activation” value in assay [1] was 32.6 ± 2.5. In addition, the ERSE-FLuc reporter activation in assay [2] worked out at 67.9 ± 10.

`COC(=O)c1c(NC(=O)CCl)sc(C(=O)Nc2cccc([N+](=O)[O-])c2)c1C`: the “XBP1-RLuc splicing reporter activation” value in assay [1] amounted to 12.1 ± 0.46. In assay [2], this compound showed an ERSE-FLuc reporter activation of 37.6 ± 7.8.

As to `CC(C)CNC(=O)c1cc(-c2ccc(F)cc2)no1`, the “XBP1-RLuc splicing reporter activation” value in assay [1] is 4.97 ± 1.2. For the same compound, the ERSE-FLuc reporter activation in assay [2] is 26.6 ± 1.6.

As for `CCOc1cccc(/C=C2\NC(=S)N(C)C2=O)c1O`, the “XBP1-RLuc splicing reporter activation” value in assay [1] is -2.09 ± 0.54. The same compound gave an ERSE-FLuc reporter activation in assay [2] of 26.2 ± 29.

Consider `CC(Oc1ccc(Cl)cc1Cl)C(=O)NNC(=O)c1ccc(O)c(O)c1` (centres undefined), for which the “XBP1-RLuc splicing reporter activation” value in assay [1] came out at 15.4 ± 1.8. Moreover, the ERSE-FLuc reporter activation in assay [2] is 28.5 ± 5.5.

With `COCCNC(=O)c1cc(-c2cccs2)on1`, the “XBP1-RLuc splicing reporter activation” value in assay [1] worked out at 6.38 ± 1.2. Further, the ERSE-FLuc reporter activation in assay [2] worked out at 27.4 ± 2.4.

As for `COc1cccc(Nc2nc(-c3ccc(OC)c(F)c3)cs2)c1`, the “XBP1-RLuc splicing reporter activation” value in assay [1] was determined as 1.64 ± 0.88. The compound also showed an ERSE-FLuc reporter activation in assay [2] of 25.2 ± 4.3.

For the compound `COC(=O)c1ccc2c(COC(C)=O)c(OC(C)=O)ccc2c1COC(C)=O`, the “XBP1-RLuc splicing reporter activation” value in assay [1] came to 24.5 ± 2.2. Further, the ERSE-FLuc reporter activation in assay [2] worked out at 113 ± 10.
